The values that follow come from PubChem BioAssay (EPA / NIEHS).

Activity calls are given as the source filed them. How the source made its calls: active means hit-call score of the fitted dose curve at least 0.9, where 1 is the maximum; inactive means score below 0.9.

Read-out in one test: Cytochrome P450 (CYP24A1), CYP24A1 (gene 1591)
The test is described as follows: LTEA_HepaRG_CYP24A1: Life Technologies and Expression Analysis (LTEA) Assay for Cytochrome P450 (CYP24A1) using HepaRG (AID 2283478). As to conditions: mRNA level, 48 h; actives raise or lower the signal. The method in brief: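 qRT-PCR read-out: CYP24A1 transcript levels normalized to three housekeeping genes, bidirectional curve fits against 0.5% DMSO baseline. Human HepaRG cells treated 48 h with chemicals at eight concentrations from 100 uM in half-log steps.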
Turning to `C[C@H]1[C@H](c2ccc(Cl)cc2)SC(=O)N1C(=O)NC1CCCCC1`, the molecule was called inactive.
On the same count and under the same terms, to `O=C1c2ccccc2C(=O)N1SC(Cl)(Cl)Cl` belongs “inactive”; to `O=C(NC(=O)c1c(F)cccc1F)Nc1ccc(OC(F)(F)C(F)OC(F)(F)F)c(Cl)c1` (stereo unspecified), “inactive”.

Read-out in another test: Cytochrome P450 (CYP1A2), CYP1A2 (gene 1544)
The test is described as follows: LTEA_HepaRG_CYP1A2: Life Technologies and Expression Analysis (LTEA) Assay for Cytochrome P450 (CYP1A2) using HepaRG (AID 2283479). As to conditions: mRNA level, 48 h; actives raise or lower the signal. Summed up: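 HepaRG, 48 h exposure, top 100 uM, half-log 8-pt, 0.5% DMSO vehicle, duplicates. Readout: TaqMan qRT-PCR of CYP1A2 mRNA, housekeeping-normalized (ACTB/GAPDH/POLR2A). Gain/loss fit relative to DMSO baseline.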
In the case of `CCN(CC)C(=O)SCc1ccc(Cl)cc1`, the molecule was called inactive.
The AC50 is the concentration giving half of the maximal activity seen. On to `CC1(C)C(C=C(Cl)Cl)C1C(=O)OC(C#N)c1ccc(F)c(Oc2ccccc2)c1` (stereo unspecified), for which the half-maximal activity concentration (AC50) is 20.2 µM (active).
On the same count and under the same terms, to `O=C(O)COc1ccc(Cl)cc1Cl` belongs 50 µM (active); to `CCC(C)(C)C(=O)OC1=C(c2ccc(Cl)cc2Cl)C(=O)OC12CCCCC2`, 50 µM (active); to `CCCN(CCC)c1c([N+](=O)[O-])cc(C(F)(F)F)cc1[N+](=O)[O-]`, 32.3 µM (active).
On to `CNC(=O)/C=C(\C)OP(=O)(OC)OC`, for which the molecule was classed as inactive.
On the same count and under the same terms, the result for `O=C(O)C(F)(F)C(F)(F)C(F)(F)C(F)(F)C(F)(F)C(F)(F)C(F)(F)F` reads “inactive”.
As to `CCCN(CCOc1c(Cl)cc(Cl)cc1Cl)C(=O)n1ccnc1`, the AC50 was 3.86 µM (active).
As to `CCc1ccc(C(=O)NN(C(=O)c2cc(C)cc(C)c2)C(C)(C)C)cc1`, the call was inactive.
As to `N#CN`, the result was inactive.
The same measure, in the same setting: the result for `CCOCN(C(=O)CCl)c1c(C)cccc1CC` reads “inactive”.
`O=S1OCC2C(CO1)C1(Cl)C(Cl)=C(Cl)C2(Cl)C1(Cl)Cl` (stereo unspecified): the concentration at half-maximal activity (AC50) was 35.4 µM (active).
The same measure, in the same setting: to `CCC(C)(NC(=O)c1cc(Cl)c(C)c(Cl)c1)C(=O)CCl` (stereo unspecified) belongs 74.1 µM (active); to `O=C(Nc1ccccc1)Nc1cnns1`, 68 µM (active).
Turning to `CCC(C)Nc1c([N+](=O)[O-])cc(C(C)(C)C)cc1[N+](=O)[O-]` (stereo unspecified), the call was inactive.
For `Cc1[nH]c(=O)n(C(C)(C)C)c(=O)c1Cl`, the AC50 is 36.2 µM (active).
Same read-out and setting: the result for `Clc1ccccc1-c1nnc(-c2ccccc2Cl)nn1` reads 17.3 µM (active).
As to `ClC1C(Cl)C(Cl)C(Cl)C(Cl)C1Cl` (stereo unspecified), the molecule was classed as inactive.
Same read-out and setting: the result for `C#CCN1C(=O)COc2cc(F)c(N3C(=O)C4=C(CCCC4)C3=O)cc21` reads “inactive”.
Same read-out and setting: the result for `CC(C)(C)C(O)/C(=C\c1ccc(Cl)cc1Cl)n1cncn1` (stereo unspecified) reads “inactive”.
For `C[C@H]1[C@H](c2ccc(Cl)cc2)SC(=O)N1C(=O)NC1CCCCC1`, the AC50 is 83.9 µM (active).
As for `O=C1c2ccccc2C(=O)N1SC(Cl)(Cl)Cl`, the outcome was inactive.
For the molecule `O=C(NC(=O)c1c(F)cccc1F)Nc1ccc(OC(F)(F)C(F)OC(F)(F)F)c(Cl)c1` (stereo unspecified), the half-maximal activity concentration (AC50) was 12.3 µM (active).
